# Bioassay records: PubChem BioAssay, Sanford-Burnham Center for Chemical Genomics
# CYP2C19 activ – activators of human cytochrome P450 2C19. P33261. recombinant CYP2C19, luciferin-H EGE luminescence; active compounds read high; 0 = fully inhibited enzyme, 1 = untreated enzyme. activation factor at 5 µM. 96,000 tested, under 10 active;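 active = activation factor of at least 2 at 5 µM in the primary screen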;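 note: 0 = wells with 2.5 mM tranylcypromine and 1 = vehicle-only wells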
# CYP2C9 inh – inhibitors of human CYP2C9; AID 777; 96,000 tested, 20% active; P11712; CYP2C9 Supersomes, luciferin-H conversion, luminescence; inhibition, % at 5 µM;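 active = blocking of liver enzyme CYP2C9 beyond about 50% at 5 µM, limit read from the data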
# Target sequence (P11712 whole entry, looked up): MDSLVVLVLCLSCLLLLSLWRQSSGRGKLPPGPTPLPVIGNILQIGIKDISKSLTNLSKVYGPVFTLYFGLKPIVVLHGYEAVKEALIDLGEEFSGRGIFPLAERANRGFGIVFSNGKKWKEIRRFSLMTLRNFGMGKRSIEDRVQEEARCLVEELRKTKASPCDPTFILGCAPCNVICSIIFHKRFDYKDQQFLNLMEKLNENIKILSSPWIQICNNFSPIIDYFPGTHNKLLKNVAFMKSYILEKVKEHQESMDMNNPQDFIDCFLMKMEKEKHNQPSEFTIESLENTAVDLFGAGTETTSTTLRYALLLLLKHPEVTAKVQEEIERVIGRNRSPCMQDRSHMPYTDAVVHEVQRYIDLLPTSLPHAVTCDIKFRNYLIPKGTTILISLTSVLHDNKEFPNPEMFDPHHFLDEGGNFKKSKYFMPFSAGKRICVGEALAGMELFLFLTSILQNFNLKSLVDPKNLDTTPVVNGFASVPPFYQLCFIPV
# CYP2C19 inhib – inhibitors of human CYP2C19; 96,000 tested, 21% active; P33261; inhibition, % at 5 µM; CYP2C19 Supersomes, luciferin-H EGE luminescence, 30 min;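 active = CYP2C19 inhibition above a set limit at 5 µM in the primary screen, cut at about 50% in these data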;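 note: plate controls were negative control wells for no effect and 2.5 mM tranylcypromine positive control for full effect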
# CYP2C9 act – increases human cytochrome P450 2C9 activity | P11712 | recombinant CYP2C9, luciferin-H conversion, luminescence; active compounds read high; factor 1 = untreated enzyme, 0 = blocked | activation factor at 5 µM | 96,000 tested, 1.4% active;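 active = activation factor of 2 or more for CYP2C9 at a 5 µM dose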;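 note: 0 = sulfaphenazole-blocked wells and 1 = vehicle-only wells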
# Mac1 fbg inh – blocks human CD11b/CD18 adhesion to fibrinogen; P05107+P11215; K562 CD11b/CD18 adhesion to fibrinogen, ATPlite luminescence; Mn2+ added to activate the integrin; inhibition, % at 10 µM; 93,000 tested, 0.54% active;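 active = primary inhibition of 50% or more at 10 µM, then 40% or more on retest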
# CD11b adhes enh – enhancers of human CD11b/CD18 binding to fibrinogen; P05107+P11215; K562 CD11b/CD18 adhesion to fibrinogen, ATPlite luminescence; activation, % at 10 µM; 93,000 tested, 0.07% active; AID 1499;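 active = 10 µM primary screen giving 50% or more activity, confirmed by 40% or more on retest at that dose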
# * hit, by the source's call; x = no result given. Only some compounds are listed: those with a hit (about 28% of all), similar ones and a draw of the others.
SMILES,CYP2C19 activ,CYP2C9 inh,CYP2C19 inhib,CYP2C9 act,Mac1 fbg inh,CD11b adhes enh
Cn1c(SCC(=O)NCCNC(=O)CSc2nnc(C(F)(F)F)n2C)nnc1C(F)(F)F,1,-3,1,1,-7,0
CC(=O)c1sc(NC(=O)c2ccc(Cn3cc(Br)cn3)o2)nc1C,0.5,78*,47,0.2,-32,-2
CCN(CC)S(=O)(=O)c1ccc(N2CCCC2)c(C(=O)OCC(=O)/C(C#N)=C(\C)N)c1,0.2,82*,80*,0.2,-19,4
Cc1nnsc1NC(=O)OCc1ccc(Cl)cc1Cl,0.3,44,71*,0.6,11,-8
Cc1ccc(N2CCCCn3c2nc2c3c(=O)n(CC(=O)O)c(=O)n2C)cc1,1.2,-13,-22,1.1,-4,-5
Cc1cc(Oc2ccccc2)nc(SCC(=O)Nc2ccc(Cl)c(Cl)c2)n1,0.4,65*,56*,0.4,33,-6
Cc1onc(-c2ccccc2Cl)c1C(=O)NCc1ccccn1,0.5,8,47,0.9,1,-7
CC(=O)c1cccc(NC(=O)C2CCN(S(=O)(=O)c3ccccc3)CC2)c1,0.3,8,68*,0.9,-7,-4
Cc1ccc(Cn2nnc3c(=O)[nH]c(C4CCCN(S(=O)(=O)c5ccccc5)C4)nc32)cc1 (stereo not drawn),0.9,26,13,0.7,-8,-3
Cc1cc(C(F)(F)F)nc(SCC(=O)NC2CC3CCC2C3)n1 (stereo not drawn),0.2,-111,83*,2.1*,-21,-1
NC(=O)CSc1nc2ccccc2n1Cc1ccccc1F,0.4,-1,57*,1,15,0
C=CCn1c(C)cc(C(=O)CSc2n[nH]c(N)n2)c1C,0.7,-157,26,2.6*,-4,-6
Clc1ccc(-c2nc3cnccn3c2Nc2ccc3c(c2)OCO3)cc1,0.1,82*,87*,0.2,1,6
CCOC(=O)c1c(C2COc3ccccc3O2)csc1NC(=O)c1ccco1 (stereo not drawn),1,48,-4,0.5,x,-3
O=C(c1cccc(Cl)c1)N1CCN(C(=O)c2ccccc2F)CC1,0.3,54*,66*,0.5,12,-4
CCN(CC)S(=O)(=O)c1ccc(-c2nnc(SCC(=O)N3CCc4ccccc43)o2)cc1,0.8,66*,17,0.3,7,52
Nn1cc(-c2ccccc2)nc1SCC(=O)NCCN1C(=O)CSC1=O,0.4,16,60*,0.8,-2,1
Cc1nc2ccccc2nc1SCC(=O)c1ccccc1,x,x,x,x,21,-2
Cc1ccc(OCCN2CCN(c3ncnc4sc(C)c(C)c34)CC2)cc1,0.1,89*,86*,0.1,97*,-8
COC(=O)c1ccccc1NC(=O)CN1CCC(n2nnc3cc(F)ccc32)CC1,0.6,20,35,0.8,1,34
Cc1ccc(-c2nnc(CSc3nnc(COc4ccccc4)n3-c3ccc(C)cc3)o2)cc1,0.6,71*,36,0.3,74,3
Cc1ccc(-c2nc(C)sc2CC(=O)Nc2cccc(C)c2C)cc1,x,x,x,x,-4,1
CC(=O)Nc1ccc(S(=O)(=O)Nc2cccc(C(=O)NC(C)(C)C)c2)cc1,0.9,35,8,0.7,x,x
CN1CSC2=C(C#N)C(c3cccc(OCc4ccccc4)c3)CC(=O)N2C1 (stereo not drawn),0.8,84*,18,0.2,6,2
O=C(CSc1nnc(Cn2nnc(-c3ccccc3)n2)n1-c1ccccc1)Nc1ccccc1,0.8,29,21,0.7,0,-4
O=C(CC1CCCC1)NCCc1cn2ccccc2n1,0.3,21,68*,0.8,-13,6
Cn1c(SCC(=O)N2CCCc3ccccc32)nnc1-c1ccco1,1.1,-5,-6,1,-10,-8
CC(C)Cn1c(Cc2ccccc2)n[nH]c1=S,0.6,-23,40,1.2,x,x
CC(=O)NC(CC(C)C)C(=O)NC(=O)NCc1ccccc1 (stereo not drawn),0.8,-5,20,1.1,5,-4
